An excerpt weighted towards active compounds, which were near 7.4% of everything screened.
FLuc modulator: qHTS profiling assay for firefly luciferase inhibitor/activator using purifed enzyme and Km concentrations of substrates (counterscreen for miR-21 project); purified FLuc, Km substrates, luminescence inhibition; Potency, µM (highest dose often 57.5 µM), usual class: inhibitors; actives 6.9% (n = 360,000); also: nearly all actives have a fitted effect of over 55% in size
Target sequence (P08659 whole entry, looked up): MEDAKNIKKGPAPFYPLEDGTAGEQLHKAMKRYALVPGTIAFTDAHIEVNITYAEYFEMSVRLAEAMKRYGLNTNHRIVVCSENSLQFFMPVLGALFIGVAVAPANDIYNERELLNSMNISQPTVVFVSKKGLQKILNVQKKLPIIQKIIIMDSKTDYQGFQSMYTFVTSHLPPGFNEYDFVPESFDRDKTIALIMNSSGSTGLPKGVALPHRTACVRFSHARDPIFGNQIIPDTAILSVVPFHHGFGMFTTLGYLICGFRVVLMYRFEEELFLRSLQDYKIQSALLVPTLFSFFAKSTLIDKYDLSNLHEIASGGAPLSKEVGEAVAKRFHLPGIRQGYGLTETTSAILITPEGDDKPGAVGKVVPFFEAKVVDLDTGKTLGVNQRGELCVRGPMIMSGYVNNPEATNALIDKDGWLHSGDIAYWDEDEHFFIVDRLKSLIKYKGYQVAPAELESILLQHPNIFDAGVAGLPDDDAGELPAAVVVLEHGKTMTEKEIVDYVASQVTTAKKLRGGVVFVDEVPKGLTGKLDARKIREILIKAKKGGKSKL
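Purified P. pyralis luciferase (10nM final) with 10uM D-luciferin and 10uM ATP (Km levels) in 50mM Tris acetate pH 7.5, 10mM Mg acetate, 0.01% Tween-20, 0.05% BSA; qHTS 6-point titration, ~60 µM downward; luminescence read.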
ELG1 genotox: qHTS screen for small molecules that induce genotoxicity in human embryonic kidney (HEK293T) cells expressing luciferase-tagged ELG1 | HEK293T ELG1-luciferase reporter, luminescence, 16 h | Potency, µM (titrated, usually from 46 µM), hits mostly activators | actives 1.3% (n = 330,000) | AID 504466, 2011; also: nearly all actives have a fitted effect of over 60% in size
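Step 1: seed 2,000 HEK293T ELG1-luciferase cells per well. Step 2: add compound or DMSO, incubate 16 hr at 37 °C. Step 3: ONE-Glo, 30 min at room temperature, read luminescence.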
NPC1 prom act: qHTS Assay for NPC1 Promoter Activators | AID 485313, 2010 | Potency, µM (titrated, usually from 9.22 µM), actives largely listed as activators | actives 2.4% (n = 320,000) | Huh7 NPC1 promoter luciferase reporter, 24 h; also: nearly all actives have a fitted effect of over 60% in size
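Huh7 cells stably carrying NPC1 promoter–luciferase, plated in Opti-MEM with 10% FBS for 2 h, were exposed to compound in DMSO for 24 h at 37 °C; luciferase reagent was added for 10 min and luminescence read.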
SMN2 splice enh: qHTS Assay for Enhancers of SMN2 Splice Variant Expression. HEK293 SMN2-luciferase splicing reporter, luminescence, 30-36 h. Potency, µM (titrated, usually from 46.1 µM), hits mostly activators. actives 2.8% (n = 210,000). AID 1458, 2008; also: nearly all actives have a fitted effect of over 55% in size
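HEK293 cells carry an SMN2 […]–luciferase reporter in which exon 7 inclusion puts luciferase in frame. Cells were plated 10-12 h before compound addition, then incubated 30-36 h at 37C. ONE-Glo luminescence was read; sodium butyrate at 4.5 mM final served as control.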
p53 reactivator: qHTS assay for re-activators of p53 using a Luc reporter | Potency, µM (titrated, usually from 92.2 µM), actives largely listed as activators | AID 504706, 2011 | actives 0.063% (n = 320,000) | H1299 p53-A138V BP100-luciferase reporter, luminescence, 24 h; also: nearly all actives have a fitted effect of over 45% in size
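H1299 (p53-null), stable ts p53-A138V + BP100-Luc; 1000 cells/well, Opti-MEM/10% FBS; cpd 4 pt, 1:5; 24 h, 37 deg C, 5% CO2; detection reagent 10 min RT; luminescence.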
Rab9 prom act: qHTS Assay for Rab9 Promoter Activators; Huh7 Rab9 promoter-luciferase reporter, luminescence, 24 h; Potency, µM (series often up to 9.22 µM), actives largely listed as activators; actives 2.8% (n = 320,000); AID 485297, 2010; also: nearly all actives have a fitted effect of over 60% in size
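Rab9 promoter-driven luciferase in stably transfected Huh7 cells; 1500 cells/well rested 2 h, exposed to compound in DMSO for 24 h at 37 °C, 5% CO2. Luminescence read 10 min after adding luciferase reagent at ambient temperature.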
Hits are given with their value; [ ] = dose if it differs, or a comment. Calls follow the shape of the dose curve; as a rule, active = well fitted curve in the direction sought with a large enough effect; inconclusive = small, poorly fitted or top-dose-only effect, or another doubt; inactive = no such curve, though single readings can be large; an effect the other way counts as inactive or inconclusive.

Results for Cc1c(C(=O)NCCc2ccc3c(c2)OCCO3)oc2ccccc12 ?
FLuc modulator: 19µM; ELG1 genotox: inactive; NPC1 prom act: inactive; SMN2 splice enh: inactive; p53 reactivator: inactive; Rab9 prom act: inactive

How did Nc1nnc(SCC(=O)NN2C(=O)NC3(CCCCC3)C2=O)s1 do in these assays?
FLuc modulator: inactive; ELG1 genotox: inactive; NPC1 prom act: inactive; SMN2 splice enh: inactive; p53 reactivator: inactive; Rab9 prom act: inactive

How did COc1ccccc1NC(=O)c1ccc(C)c(S(=O)(=O)N2CCCCC2)c1 do in these assays?
FLuc modulator: inconclusive; ELG1 genotox: inactive; NPC1 prom act: inactive; p53 reactivator: inactive; Rab9 prom act: inactive

Results for O=C(/C=C/c1ccc2c(c1)OCO2)c1ccccn1 ?
FLuc modulator: 0.34µM; ELG1 genotox: inconclusive; NPC1 prom act: 2.2µM; p53 reactivator: 32µM; Rab9 prom act: 3.5µM

Results for COc1cccc(NC(=O)Cn2nnc(C(=O)Nc3ccccc3)c2N)c1 ?
FLuc modulator: inconclusive; ELG1 genotox: inactive; NPC1 prom act: inactive; SMN2 splice enh: inactive; p53 reactivator: inactive; Rab9 prom act: inactive

Results for O=C(COC(=O)C1CC1)Nc1ccc(Oc2ccccc2)cc1 ?
FLuc modulator: 21µM; ELG1 genotox: inactive; NPC1 prom act: inactive; SMN2 splice enh: inactive; p53 reactivator: inactive; Rab9 prom act: inconclusive

How did N#Cc1ccc(-c2csc(-c3ccno3)n2)cc1 do in these assays?
FLuc modulator: inactive; ELG1 genotox: inactive; NPC1 prom act: inactive; p53 reactivator: inactive; Rab9 prom act: inactive

Results for CCOC(=O)C1CCCN(C(=O)c2ccc3nc(-c4ccccc4)c(-c4ccccc4)nc3c2)C1 (stereo not given) ?
FLuc modulator: inactive; ELG1 genotox: inactive; NPC1 prom act: inactive; p53 reactivator: inactive; Rab9 prom act: inactive

How did CC(C)(C)C1CCc2c(sc(NC(=O)CSc3ncn[nH]3)c2C#N)C1 (stereo not given) do in these assays?
FLuc modulator: inconclusive; ELG1 genotox: inactive; NPC1 prom act: inactive; SMN2 splice enh: inactive; p53 reactivator: inactive; Rab9 prom act: inactive

What do the screens show for `CCC(=O)Oc1ccc(NC(=O)c2ccco2)cc1`?
FLuc modulator: 12µM; ELG1 genotox: inactive; NPC1 prom act: inactive; SMN2 splice enh: inactive; p53 reactivator: inactive; Rab9 prom act: inactive

How did CCN1C(=O)c2cccc3c(NC(=O)c4ccc(S(=O)(=O)N(C)C)cc4)ccc1c23 do in these assays?
FLuc modulator: inactive; ELG1 genotox: inactive; NPC1 prom act: inactive; SMN2 splice enh: 12.6µM; p53 reactivator: inactive; Rab9 prom act: inactive

Results for Cc1ccc(-c2nc3n(n2)C(c2ccccc2C)C=C(c2ccc(Cl)cc2)N3)cc1 (stereo not given) ?
FLuc modulator: inactive; SMN2 splice enh: inactive

What do the screens show for `CNC(=O)c1ccc(-c2cc3onc(-c4ccccc4)c3c(=O)n2C)cc1`?
ELG1 genotox: inactive; p53 reactivator: inconclusive

Results for COC(=O)Cc1c(C)c2ccc(OCC(=O)N3CCCC(C)C3)c(C)c2oc1=O (stereo not given) ?
FLuc modulator: inactive; ELG1 genotox: inactive; NPC1 prom act: inactive; p53 reactivator: inactive; Rab9 prom act: inactive

How did COc1ccccc1CCNC(=O)C(=O)NCC(c1cccs1)S(=O)(=O)c1cccs1 (stereo not given) do in these assays?
FLuc modulator: inactive

What do the screens show for `CS(=O)(=O)N1CCC2(CCN(C(=O)Nc3cccc(C#N)c3)CC2)CC1`?
SMN2 splice enh: inactive

Results for C/C(NC(=O)c1cccc(F)c1)=C1/C(=O)C[C@@H]2[C@H]1C2(C)C ?
FLuc modulator: 11µM; ELG1 genotox: inconclusive; NPC1 prom act: inactive; SMN2 splice enh: inactive; p53 reactivator: inconclusive; Rab9 prom act: inactive

Results for CN(CC(=O)Nc1ccc(F)cc1)C(=O)COC(=O)c1ccc(-c2ccccc2)cc1 ?
FLuc modulator: inactive; ELG1 genotox: inactive; NPC1 prom act: inactive; p53 reactivator: inactive; Rab9 prom act: inactive

Results for O=C1CC(N2CCN(S(=O)(=O)c3ccccc3F)CC2)C(=O)N1c1ccc(F)cc1F (stereo not given) ?
ELG1 genotox: inactive; p53 reactivator: inactive

What do the screens show for `O=C(CC(Nc1ccc(Cl)cc1)C(=O)O)c1ccccc1` (stereo not given)?
FLuc modulator: 1.69µM; ELG1 genotox: 16.4µM; NPC1 prom act: 2.82µM; SMN2 splice enh: 17.8µM; p53 reactivator: inconclusive; Rab9 prom act: 2.24µM

What do the screens show for `CC(=O)c1cccc(NC(=O)c2cc3nc(-c4ccc(Br)cc4)cc(C(F)(F)F)n3n2)c1`?
FLuc modulator: inactive

Results for Cc1cc(Br)ccc1NC(=O)c1c(C)oc2ncnc(N3CCCCC3)c12 ?
FLuc modulator: inactive

How did N[C@@H](Cc1cccnn1)C(=O)O do in these assays?
SMN2 splice enh: inactive[9.22 µM]

What do the screens show for `COc1ccc2cc(/C(C)=N/NC(=O)C3CC3)ccc2c1`?
FLuc modulator: 2.4µM; ELG1 genotox: 18µM; NPC1 prom act: 2.5µM; SMN2 splice enh: 16µM; p53 reactivator: inactive; Rab9 prom act: 2.8µM

Results for Nc1nc(-c2ccc(Br)cc2)cs1 ?
FLuc modulator: 19µM; ELG1 genotox: inconclusive; NPC1 prom act: inconclusive; SMN2 splice enh: inconclusive; p53 reactivator: inconclusive; Rab9 prom act: inconclusive

How did O=C(NN1CC(C(=O)OCc2ccccc2F)CC1=O)c1ccccc1 (stereo not given) do in these assays?
FLuc modulator: inactive; ELG1 genotox: inactive; NPC1 prom act: inactive; p53 reactivator: inactive; Rab9 prom act: inactive

Results for Cc1ccc(C(=O)Oc2ccc(-c3nccc(-c4ccccn4)n3)cc2)cc1 ?
FLuc modulator: inactive; ELG1 genotox: 10µM; NPC1 prom act: inconclusive; SMN2 splice enh: inconclusive; p53 reactivator: inactive; Rab9 prom act: inactive

How did CSc1cccc(NC(=O)Nc2ccccc2OCc2cc(=O)n3cc(C)ccc3n2)c1 do in these assays?
FLuc modulator: 3.01µM

What do the screens show for `Cc1ccc2c(c1)cc1c(=O)[nH]ncn12`?
FLuc modulator: 21µM; ELG1 genotox: inconclusive; NPC1 prom act: inconclusive; SMN2 splice enh: inactive; p53 reactivator: inactive; Rab9 prom act: inconclusive

How did Cc1ccc(NC(=O)CN(C)C(=O)c2ccccn2)cc1 do in these assays?
FLuc modulator: inactive; ELG1 genotox: inactive; NPC1 prom act: inactive; p53 reactivator: inactive; Rab9 prom act: inactive

Results for O=C(O)c1cccc2c1-c1ccccc1/C2=N\Nc1ccccc1 ?
FLuc modulator: 11µM; ELG1 genotox: inactive; NPC1 prom act: 3.2µM; p53 reactivator: inactive; Rab9 prom act: inconclusive

Results for O=C(Nc1nc(SCc2ccc(F)cc2)ns1)c1ccco1 ?
FLuc modulator: 21.3µM; ELG1 genotox: inactive; NPC1 prom act: inactive; SMN2 splice enh: 17.8µM; p53 reactivator: inconclusive; Rab9 prom act: inactive
